The nature of experiment [1]: qHTS Assay for Identification of Small Molecule Antagonists for NFkB Signaling Pathway (AID 895; active = well fitted inhibition curve with a large enough effect in the signal ratio, with a control signal flat, not every such curve was filed as active; the % refers to the signal ratio; also: potency is read from the fitted curve at half-maximal effect). The essentials: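 NFkB-bla ME-180 cervical carcinoma cells with beta-lactamase reporter under NFkB response element; compounds added, then TNF alpha at 10 pM final (EC50), 5 h at 37 C. LiveBLAzer substrate 2 h, room temperature; emission 460/530 nm at 405 nm excitation.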
Background: In qHTS, concentration-response curves come from the screen itself.

Experiment [2] addresses Muscarinic acetylcholine receptor M1 (Rattus norvegicus) (UniProt P08482). The experiment can be described thus: qHTS Assay for Antagonists of Acetylcholine Muscarinic M1 Receptor: Measurement of IP-One Response (AID 944). Also: nearly all actives have a fitted effect of over 75% in size. The essentials:
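Steps: plate transfected CHO-M1 cells overnight; add test compound, 10 min; add carbachol (200 nM, EC80) in stimulation buffer with LiCl; incubate 30 min; add labelled IP1 tracer and anti-IP1 antibody in lysis buffer; read HTRF after 10 min.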

For experiment [3], the target named is Pyruvate kinase (Leishmania mexicana) (UniProt Q27686). The experiment in a line: qHTS Validation Assay for Inhibitors of Leishmania Mexicana Pyruvate Kinase (AID 945). A digest of the protocol:
(§1)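 The enzyme is a highly purified E451W mutant of LmPYK used at 0.2 nM. It converts 0.5 mM PEP and 0.1 mM ADP over 1 h at room temperature; product ATP is quantified by luciferase luminescence relative to DMSO controls.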

For experiment [4], the target named is Pyruvate kinase PKM (Homo sapiens) (UniProt P14618). The experiment in a line: qHTS Assay for Activators of Human Muscle Pyruvate Kinase (AID 954; active = well fitted curve in the direction sought with a large enough effect, not every such curve was filed as active). A digest of the protocol: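 Human PKM2 activity is measured as ATP generation, detected by luciferase-coupled luminescence. The enzyme (0.1 nM) acts on 0.5 mM PEP and 0.1 mM ADP for 1 h at ambient temperature; data are normalized to uninhibited and full-inhibition wells.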

Experiment [5] is described as follows: qHTS Assay for Identification of Small Molecule Agonists for Thrombopoietin (TPO) Signaling Pathway (AID 917). Also: potency is read from the fitted curve at half-maximal effect. A digest of the protocol:
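Luminescence from a Glycoprotein IIb promoter–driven luciferase reporter served as read-out in murine Ba/F3 cells carrying the human TPO receptor. Cells, deprived of IL-3 overnight, received compounds with 26 pM TPO and were incubated 24 hrs at 37 C.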

The target in experiment [6] is Muscarinic acetylcholine receptor M1 (Rattus norvegicus) (UniProt P08482). The experiment can be described thus: qHTS Assay for Antagonists of Acetylcholine Muscarinic M1 Receptor: Kinetic Measurement of Intracellular Calcium Response (AID 943).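 Also: Fluo-4 calcium signal as peak divided by basal fluorescence over 4 min; series mostly up to about 35 µM; nearly all actives have a fitted effect of over 75% in size.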 A digest of the protocol:
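Intracellular calcium flux, recorded with Fluo-4 in a kinetic plate reader, served as signal; the response to carbachol at EC80 (100 nM final) was taken as maximal over minimal fluorescence after a 10 min compound pre-incubation in rat M1-CHO cells.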

Experiment [7] has as its target Pyruvate kinase PKM (Homo sapiens) (UniProt P14618). The experiment can be described thus: qHTS Assay for Inhibitors of Human Muscle Pyruvate Kinase (AID 958). The essentials:
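Compound pinned into substrate mix (0.5 mM PEP, 0.1 mM ADP), then 0.1 nM PKM2 added; 1 h, RT. Stop/detection luciferase reagent added, luminescence read. Normalized to no-inhibition and no-enzyme or reference-inhibitor controls.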

For experiment [8], the target named is Cytochrome P450 2C19 (Homo sapiens) (UniProt P33261). The experiment can be described thus: qHTS Assay for Inhibitors and Substrates of Cytochrome P450 2C19 (AID 899). Also: nearly all actives have a fitted effect of over 60% in size. A digest of the protocol:
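In 50mM KPO4, the reaction held 5nM enzyme and KM-level (10uM) Luciferin-H EGE; it ran 60 min at 37C after NADPH regeneration and a 10 min compound preincubation. Luminescence values were scaled to 57uM ketoconazole as complete inhibition.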

The target of experiment [9] is Pyruvate kinase (Leishmania mexicana) (UniProt Q27686). The experiment can be described thus: qHTS Validation Assay for Activators of Leishmania Mexicana Pyruvate Kinase (AID 959). The essentials: as §1

Values without a mark were called inactive. Records with an inconclusive call do not appear. Calls of active or inactive are those of the source. Unless noted, calls follow the shape of the dose curve; as a rule, active = well fitted curve in the direction sought with a large enough effect; inconclusive = small, poorly fitted or top-dose-only effect, or another doubt; inactive = no such curve, though single readings can be large; an effect the other way counts as inactive or inconclusive.

Sequence of Pyruvate kinase PKM (Homo sapiens) (P14618 whole entry, looked up): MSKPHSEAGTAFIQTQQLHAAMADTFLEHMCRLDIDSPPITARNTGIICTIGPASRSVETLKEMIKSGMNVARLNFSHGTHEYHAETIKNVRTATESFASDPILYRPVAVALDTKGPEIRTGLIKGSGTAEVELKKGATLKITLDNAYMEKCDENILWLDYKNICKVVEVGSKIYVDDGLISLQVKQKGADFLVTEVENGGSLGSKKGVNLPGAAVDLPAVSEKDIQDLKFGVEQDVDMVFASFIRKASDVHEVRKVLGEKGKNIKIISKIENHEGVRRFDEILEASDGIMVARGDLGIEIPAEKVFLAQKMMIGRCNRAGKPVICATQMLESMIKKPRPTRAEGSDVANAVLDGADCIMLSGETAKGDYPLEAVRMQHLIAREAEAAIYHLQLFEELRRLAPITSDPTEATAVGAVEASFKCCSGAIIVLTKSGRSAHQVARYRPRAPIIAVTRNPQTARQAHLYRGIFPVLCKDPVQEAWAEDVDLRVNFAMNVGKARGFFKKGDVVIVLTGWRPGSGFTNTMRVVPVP
Sequence of Muscarinic acetylcholine receptor M1 (Rattus norvegicus) (P08482 whole entry, looked up): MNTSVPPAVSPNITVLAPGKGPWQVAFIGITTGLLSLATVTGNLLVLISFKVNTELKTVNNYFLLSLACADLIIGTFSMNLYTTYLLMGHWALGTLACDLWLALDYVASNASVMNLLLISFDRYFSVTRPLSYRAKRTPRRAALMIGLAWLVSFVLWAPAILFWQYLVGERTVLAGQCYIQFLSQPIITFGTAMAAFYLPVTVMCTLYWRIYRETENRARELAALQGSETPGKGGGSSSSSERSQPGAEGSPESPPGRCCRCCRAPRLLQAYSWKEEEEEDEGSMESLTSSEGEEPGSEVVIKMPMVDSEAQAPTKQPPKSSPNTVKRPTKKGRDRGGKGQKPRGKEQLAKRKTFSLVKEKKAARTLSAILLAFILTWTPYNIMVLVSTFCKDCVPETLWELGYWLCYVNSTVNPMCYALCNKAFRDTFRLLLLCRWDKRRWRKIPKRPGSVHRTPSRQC
Sequence of Pyruvate kinase (Leishmania mexicana) (Q27686 2-499 E452W): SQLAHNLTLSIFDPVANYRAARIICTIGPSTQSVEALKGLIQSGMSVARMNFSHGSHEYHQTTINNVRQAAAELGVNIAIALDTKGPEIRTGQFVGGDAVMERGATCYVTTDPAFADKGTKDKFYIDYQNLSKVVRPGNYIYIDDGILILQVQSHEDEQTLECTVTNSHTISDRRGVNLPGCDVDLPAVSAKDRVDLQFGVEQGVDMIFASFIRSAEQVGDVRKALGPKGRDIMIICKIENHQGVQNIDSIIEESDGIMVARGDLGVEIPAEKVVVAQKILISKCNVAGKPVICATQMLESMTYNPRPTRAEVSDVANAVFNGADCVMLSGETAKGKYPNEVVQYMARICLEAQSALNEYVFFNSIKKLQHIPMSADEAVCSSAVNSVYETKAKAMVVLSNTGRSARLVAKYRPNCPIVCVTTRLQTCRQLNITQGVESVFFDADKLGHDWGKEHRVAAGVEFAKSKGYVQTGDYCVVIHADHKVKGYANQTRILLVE
Sequence of Cytochrome P450 2C19 (Homo sapiens) (P33261 whole entry, looked up): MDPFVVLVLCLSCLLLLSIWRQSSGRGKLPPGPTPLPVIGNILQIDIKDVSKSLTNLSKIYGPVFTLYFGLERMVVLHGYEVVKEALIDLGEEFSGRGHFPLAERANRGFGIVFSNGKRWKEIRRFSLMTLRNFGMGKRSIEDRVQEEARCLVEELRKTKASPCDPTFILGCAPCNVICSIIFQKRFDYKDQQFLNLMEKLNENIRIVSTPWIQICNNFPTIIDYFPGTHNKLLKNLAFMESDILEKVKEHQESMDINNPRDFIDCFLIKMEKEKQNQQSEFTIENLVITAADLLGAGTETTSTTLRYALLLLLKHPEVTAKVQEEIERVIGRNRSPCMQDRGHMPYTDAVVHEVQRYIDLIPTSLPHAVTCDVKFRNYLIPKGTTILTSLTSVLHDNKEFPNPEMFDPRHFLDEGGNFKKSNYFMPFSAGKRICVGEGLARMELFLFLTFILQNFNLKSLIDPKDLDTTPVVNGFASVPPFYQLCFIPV

Consider `CCCC(=O)NCCc1c2n(c3ccc(OC)cc13)CCCc1ccccc1-2`, for which the Potency entry in [1], in [2] and in experiment [3] was “inactive” throughout. In addition, in [4], the molecule was called inactive.
Regarding `O=C(O)c1cc(=O)cc(C(=O)O)[nH]1`, in experiment [1], the Potency was 3.55 µM (active). The Potency entry in experiment [5], in experiment [2] and in experiment [3] was “inactive” each time. Moreover, the molecule was called inactive in experiment [4].
As to `CN(C)S(=O)(=O)c1ccc2c(c1)/C(=C/c1cc3c([nH]1)CCCC3)C(=O)N2`, the Potency in [1] was 1.58 µM (active). Also, the Potency result in [5], in [6] and in [3] was “inactive” in each case. Further, in experiment [4], the outcome was inactive.
`NS(=O)(=O)c1cccc2c1c([N+](=O)[O-])cc1nc(O)c(O)nc12`: the Potency result in experiment [1], in [5], in experiment [6], in experiment [2], in experiment [3] and in [7] was “inactive” in each case.
With `C[C@](Cc1ccc(O)c(O)c1)(NN)C(=O)O`, in experiment [8], the Potency entry was “inactive”.
On to `C=CCn1c(=O)c2c(nc(-c3ccc(S(=O)(=O)O)cc3)n2C)n(C)c1=O`, for which the Potency result in experiment [1], in experiment [5], in [6] and in experiment [3] was “inactive” throughout. For the same molecule, the result in experiment [4] was inactive.
For the molecule `C#CCn1c(=O)c2c(ncn2C)n(C)c1=O`, the Potency result in [1], in experiment [5], in [6], in [2] and in experiment [3] was “inactive” each time. For the same molecule, the outcome in experiment [4] was inactive.
With `COc1cc(N)c(Cl)cc1C(=O)OCCN1CCCCC1`, the Potency entry in experiment [1], in experiment [5] and in experiment [3] was “inactive” each time. The molecule was called inactive in experiment [4].
With `C[N+](C)(C)CC=O`, the Potency result in [1], in experiment [5], in experiment [2] and in experiment [3] was “inactive” in each case. In addition, the molecule was classed as inactive in experiment [4].
Consider `c1ccc2nc(C3=NCCN3)ccc2c1`, for which the Potency result in [1], in [5] and in [3] was “inactive” throughout. For the same molecule, in experiment [4], the result was inactive.
With `O=C1NC(=O)c2cc(Nc3ccccc3)c(Nc3ccccc3)cc21`, the Potency in experiment [1] was 10 µM (active). Besides, the Potency result in [2] and in experiment [3] was “inactive” throughout. Further, in [4], the molecule was classed as inactive.
For `Nc1ccc(-c2nc3ccc(-c4nc5ccc(N)cc5[nH]4)cc3[nH]2)cc1`, in experiment [1], the Potency was 1.12 µM (active). Further, the Potency entry in experiment [5], in [2] and in [9] was “inactive” in each case. The call in [4] was inactive.
In the case of `O=C(O)/C(=C/c1c(C(=O)O)[nH]c2cc(Cl)cc(Cl)c12)c1ccccc1`, the Potency result in experiment [1], in experiment [5], in [6], in [2] and in [3] was “inactive” throughout. Further, the molecule was called inactive in [4].
Regarding `C=CC[C@H](N)C(=O)O`, the Potency entry in [1], in experiment [6], in [2] and in experiment [3] was “inactive” each time. Also, the result in experiment [4] was inactive.
On to `CCN(c1nc(N)c(C(=O)N=C(N)N)nc1Cl)C(C)C`, for which the Potency result in experiment [1], in experiment [2] and in [3] was “inactive” in each case. Also, the molecule was called inactive in [4].
On to `N#Cc1cc2nc(O)c(O)nc2cc1[N+](=O)[O-]`, for which the Potency result in experiment [1], in experiment [5], in experiment [6], in experiment [2] and in experiment [3] was “inactive” throughout. Further, the molecule was called inactive in experiment [4]. In addition, in [9], the Potency was 25.1 µM (active).
Regarding `NOCC(=O)O`, the Potency result in experiment [1], in experiment [6] and in experiment [3] was “inactive” throughout. The outcome in [4] was inactive.
Turning to `O=C(c1ccc2c(c1)OCCO2)N1CCCCC1`, the Potency result in [8] was “inactive”.
As to `NC(=Nc1ccccc1)NC(=O)c1nc(Cl)c(N)nc1N`, the results for the Potency in experiment [1] and in experiment [5] were 7.94 µM (active) and 2.51 µM (active), respectively. The Potency entry in experiment [3] was “inactive”. In experiment [4], the molecule was called inactive.
As for `Cc1nc(N=Nc2ccc(S(=O)(=O)O)cc2S(=O)(=O)O)c(COP(=O)(O)O)c(C=O)c1O`, the Potency entry in experiment [1], in experiment [6], in experiment [2] and in experiment [3] was “inactive” each time. The outcome in experiment [4] was inactive. Further, in [9], the Potency is 3.98 µM (active).
As for `O=C(O)C1=CCCN(CCON=C(c2ccccc2)c2ccccc2)C1`, the Potency result in experiment [1], in [5], in experiment [2] and in [3] was “inactive” in each case. Further, in experiment [4], the molecule was called inactive.
For `CCCCCCCCCCCCCCSCC(=O)O`, the Potency entry in experiment [1], in experiment [5], in experiment [2] and in experiment [3] was “inactive” each time. For the same molecule, the molecule was classed as inactive in experiment [4].

The values above are taken from PubChem BioAssay (NCATS).
